Assay outcomes: PubChem, National Center for Advancing Translational Sciences (NCATS)
HEK cytotox: Cytotoxic Profiling in HEK 293 Cell Line of Diverse Libraries Using Quantitative High-Throughput Screening. 94,000 compounds, 6.6% hits. Potency, µM (series often up to 115 µM), most hits filed as inhibitors. HEK 293 viability, ATP luminescence (CellTiter-Glo), 48-72 h; note: nearly all actives have a fitted effect of over 60% in size
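Cytotoxicity was scored by loss of ATP-coupled luminescence (CellTiter-Glo) in HEK 293 cells. Compound treatment ran 48 or 72 hr at 37 degree Celsius, 5% CO2, 95% humidity.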
FLuc inh: Firefly luciferase inhibition profiling of diverse chemical library using quantitative high-throughput screening. Luciferin 4-monooxygenase (Photinus pyralis), P08659. purified P. pyralis luciferase, luminescence, biochemical. Potency, µM (series often up to 115 µM), most hits filed as inhibitors. 76,000 compounds, 2.5% hits. AID 1347043, 2019; note: nearly all actives have a fitted effect of over 65% in size
Target sequence (P08659 whole entry, looked up): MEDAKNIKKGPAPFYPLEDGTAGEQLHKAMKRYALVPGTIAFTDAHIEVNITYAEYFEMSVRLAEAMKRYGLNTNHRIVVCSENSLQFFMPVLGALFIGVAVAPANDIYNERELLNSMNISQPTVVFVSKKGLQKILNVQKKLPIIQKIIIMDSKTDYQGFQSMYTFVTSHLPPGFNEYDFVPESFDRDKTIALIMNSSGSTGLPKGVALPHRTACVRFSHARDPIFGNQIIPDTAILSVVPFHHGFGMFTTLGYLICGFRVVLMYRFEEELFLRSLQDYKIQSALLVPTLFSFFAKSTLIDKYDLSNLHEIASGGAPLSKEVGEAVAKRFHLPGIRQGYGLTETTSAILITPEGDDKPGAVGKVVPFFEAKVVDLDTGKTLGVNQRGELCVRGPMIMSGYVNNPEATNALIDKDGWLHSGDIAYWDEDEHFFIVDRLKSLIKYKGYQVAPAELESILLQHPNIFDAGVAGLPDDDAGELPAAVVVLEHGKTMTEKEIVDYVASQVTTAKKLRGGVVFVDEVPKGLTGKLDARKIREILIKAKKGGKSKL
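FLuc 10nM, D-luciferin 10uM, ATP 10uM, Mg acetate 10mM, Tris acetate pH 7.5, Tween/BSA; cpd qHTS; enzyme added last; CCD luminescence.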
NIH3T3 tox: Cytotoxic Profiling in NIH 3T3 Cell Line of Diverse Libraries Using Quantitative High-Throughput Screening; NIH 3T3 viability, CellTiter-Glo ATP luminescence, 48-72 h; Potency, µM (titrated, usually from 96.7 µM), actives largely listed as inhibitors; 94,000 compounds, 4.3% hits; note: nearly all actives have a fitted effect of over 55% in size
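Mouse fibroblast NIH 3T3 cells, 400 per well, received compound via pintool and were incubated for 48 or 72 hr prior to CellTiter-Glo ATP luminescence measurement.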
hNpr1 antagonist: Natriuretic polypeptide receptor (hNpr1) antagonism - Primary qHTS. Atrial natriuretic peptide receptor 1 (Homo sapiens), P16066. HEK293 hNpr1 GloSensor cGMP, ANP-stimulated luminescence. Potency, µM (doses to about 46.3 µM), hits mostly inhibitors. 76,000 compounds, 1.6% hits; calls by dose curve; note: nearly all actives have a fitted effect of over 60% in size
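HEK293 cells stably expressing human Npr1 and cGMP GloSensor pGS-40F, loaded 2 h with 2% GloSensor reagent, given compound 30 min at room temperature. Luminescence read before and 20 min after 0.1 nM hNppA.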
Numbers stand for hits; n = inactive; u = inconclusive; x = not tested or not shown; ! = not confirmed by another sample. A selection: hits, their analogues and other compounds. The true share with any hit is near 11%. Unless noted, calls come from the whole dose curve; as a rule, active = well fitted curve in the direction sought with a large enough effect; inconclusive = small, poorly fitted or top-dose-only effect, or another doubt; inactive = no such curve, though single readings can be large; an effect the other way counts as inactive or inconclusive.

SMILES	HEK cytotox	FLuc inh	NIH3T3 tox	hNpr1 antagonist
COc1ccc(-c2[nH]nc3ncc(-c4cn[nH]c4)nc23)c(C)c1	u	n	u	n
COCC(=O)N[C@H]1C[C@@H](Cc2cc(CN(C)c3ccccc3)on2)C1(C)C	44.7µM	n	u	n
COc1cc(NC(=O)c2ccc3c(c2)N(C)C2CCCCN2C3=O)cc(OC)c1OC (configuration not stated)	u	n	31.6µM	n
CC(C)Cc1cc(C[C@@H]2C[C@H](NC(=O)c3ccco3)C2(C)C)no1	71µM	n	u	n
COCCCn1c(C)cc(C(=O)NCCc2noc(COC)n2)c1C	n	n	n	n
Cc1ccc(CN2CCCN(S(=O)(=O)c3ccccc3)CCC(=O)NCC2)o1	n	n	n	n
CC(C)CCN1CCc2nc(C(C)C)nc(-c3ccc(Cl)cc3)c2CC1	u	x	n	x
CC(C)CN1C(=O)CCc2cc(NC(=O)c3ccc4c(c3)OCO4)ccc21	39.8µM	u	u	n
CS(=O)(=O)N[C@H]1CO[C@H]2[C@@H]1OC[C@@H]2Nc1nccc(-c2cccc(F)c2)n1	n	n	n	n
O=[S+]1([O-])NC2(CCN(Cc3cccc4ccccc34)CC2)CNc2ccccc21	40µM	n	u	n
COc1ccccc1NC(=O)c1cc(-c2ccccc2C(F)(F)F)nc2c1cnn2C	44.7µM	x	u	x
CCCN(C)c1nccnc1OC1CCN(C(=O)C2CCOCC2)C1 (configuration not stated)	n	40µM	n	n
O=C(Cc1cccc(Cl)c1)N1C[C@@H](CO)[C@H](c2ccncc2)C1	n	n	n	n
Cc1cc(C)c(CNC(=O)c2nc(-c3ccccc3)cc3[nH]ccc23)c(=O)[nH]1	u	n	u	n
CCn1cc(CN2CCC(N3CC(OCCOC)C34CCCCC4)CC2)cn1 (configuration not stated)	n	n	n	n
COCCCn1c(=O)c(C(=O)NCC(F)F)nc2cccnc21	n	x	n	x
Cn1cc(-c2cnc3[nH]cc(CC(=O)Nc4cccnc4)c3c2)cn1	n	n	u	n
COCCc1noc(C2CN(C(=O)CCC3CCCC3)C2)n1	n	x	u	x
CCNC(=O)[C@@H]1C[C@H](NC(=O)c2cccc(-c3ccc(F)cc3)c2)CN1C	u	35.5µM	n	n
Fc1ccc(-c2ccc3ncc(Nc4cc(F)cc(N5CCOCC5)c4)n3n2)cc1	63µM	u	u	u
Cn1cc(-c2cnc3[nH]cc(CC(=O)NC4CCC4)c3c2)cn1	u	n	31.6µM	n
COc1cccc(-c2cn3cc(C(=O)N4CCCCC4)nc3s2)c1	u	x	40µM	x
OCCC1CN(Cc2cccn2-c2nccs2)CCN1Cc1ccc(F)c(F)c1 (configuration not stated)	u	n	n	n
C#CCNC(=O)c1ccc2nnc(-c3ccc(C(F)(F)F)cc3)n2c1	n	x	n	x
O=C(NC1CCN(c2ccc3nnc(-c4ccccc4)n3n2)C1)c1ccc(Cl)cc1 (configuration not stated)	n	x	n	x
SMILES	HEK cytotox	FLuc inh	NIH3T3 tox	hNpr1 antagonist
O=C(c1ccc2oc(-c3ccncc3)nc2c1)N1CCCCC1	40µM	x	u	x
CCC(C)NC(=O)C1CCCN1C(=O)c1cccc(-c2ccccn2)c1 (configuration not stated)	n	x	n	x
Cc1ccc(-c2cn3cc(C(=O)NCC4CC4)nc3s2)cc1	n	x	n	x
COc1cc(F)cc(-c2ncc3c(n2)OCCN(c2cccc(C(F)(F)F)c2)C3=O)c1	n	3.2µM	u	n
O=C1NC2(CCN(Cc3ccccc3)C2)COc2ccccc21 (configuration not stated)	u	n	u	n
CNC(=O)c1ccc2c(c1)NC(C)(COc1ccccc1)CO2 (configuration not stated)	u	n	u	n
Cn1ncc2c(C(=O)NC3CCCCC3)cc(-c3ccc(F)cc3)nc21	n	x	n	x
Cc1cccc(-c2noc(CCC(=O)N3CCC(C)(c4noc(-c5ccncc5)n4)CC3)n2)c1	u	n	u	u
CN(C)c1nc2c(c(=O)[nH]1)CCN(Cc1ccc(Cl)cc1F)CC2	u	n	u	n
O=C(NC1CCCCC1)c1ccc2nc(-c3cccnc3)oc2c1	n	x	n	x
COc1ccc(CCC(=O)N2CCCCCC2c2nc(-c3cccnc3)no2)cc1 (configuration not stated)	n	x	u	x
CC(C)c1ccc(-c2nc(C3CC(=O)N(c4ccc(F)cc4)C3)no2)cc1 (configuration not stated)	35µM	n	n	u
COc1ccc(-c2cc(-c3cccc(CO)c3)cn3cncc23)cn1	u	n	40µM	n
CCn1cc(C(=O)N2CCCC(C(=O)Nc3cccc(-c4cc5ccccc5[nH]4)c3)C2)cn1 (configuration not stated)	40µM	u	u	n
CCOC(=O)C[C@@H]1C[C@@H](C(C)C)[C@H](CNC(=O)c2ccc(F)cc2)C=C1C	35µM	n	u	u
Cc1ccccc1S(=O)(=O)N1CCC(n2cnnc2-c2ccccc2)CC1	n	n	n	n
Cc1ccc(CC(=O)NCc2nnc3cc(-c4nc(C5CC5)no4)ccn23)cc1	n	n	n	n
COCc1cc(=O)n(CC(=O)Nc2cccc(C(C)=O)c2)c(N2CCOCC2)n1	n	n	n	n
N#Cc1ccc(C(=O)N[C@@H]2CN(Cc3ccccc3)C[C@H]2CO)cc1	u	n	14µM	n
CCOc1cc(=O)n2c(c1C(=O)Nc1ccc3c(c1)OCO3)CCCC2	u	39.8µM	u	n
Cn1nccc1C(=O)NCC1Cn2cccc2CN1Cc1ccccc1 (configuration not stated)	79.4µM	n	u	n
Cc1ccc(NC(=O)N2CC[C@@H]3C(=O)NCCCCCCN(Cc4ccncc4)[C@@H]3C2)cc1C	u	n	u	n
CCCNC(=O)C1CCCCc2nnc(-c3ccccc3)n21 (configuration not stated)	n	x	n	x
CNc1nccc(N2CCC(CC(=O)NC3CCN(Cc4ccccc4)CC3)CC2)n1	u	n	35µM	n
O=C(NCc1cccc(F)c1)C1CCN(C(=O)c2ncn3c2COC(c2ccccc2)C3)CC1 (configuration not stated)	u	5.01µM	n	n
CC(=O)NCCNC[C@@H]1C=C(C)[C@H](Cc2nnc(-c3ccc(C)cc3)o2)C[C@H]1C(C)C	56µM	n	40µM	n
C=CCOCC(O)CN1CCC(=O)N(Cc2ccccc2)Cc2cc(OC)ccc21 (configuration not stated)	u	x	n	x
COc1ccc(CN2CCOc3nc(-c4cc(F)cc(F)c4)ncc3C2=O)cc1	u	n	u	n
COc1ncccc1-c1nccc2c(=O)cc(N3CCOCC3)oc12	u	n	50.1µM	n
CCOC(=O)C(Cc1cccc(N2CCN(C(=O)c3c(Cl)cccc3Cl)CC2)c1F)OC (configuration not stated)	79µM	x	u	x
